HttQ103 aggreg – reduces HttQ103-GFP aggregates in PC12 cells; PC12 HttQ103-GFP aggregates, Acumen cytometry, 40 h; Potency, µM (top dose mostly 46.1 µM), for inactives: at the highest dose activity change, negative = inhibition, most hits filed as inhibitors; 1.1% of 220,000 active; AID 1688; further: potency means the concentration at half of the fitted maximal effect; on the % scale 0 is the no-effect control and ±100 the full control effect; nearly all actives have a fitted effect of over 60% in size
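Aggregates are detected as GFP objects 1–25 µm with signal 6 STDEV over background in lysates of induced PC12 cells. These carry Huntingtin exon 1 with 103 glutamines fused to GFP under an ecdysone promoter; compounds titrated.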
GLA spleen mod – inhibitors or activators of human alpha-galactosidase in spleen homogenate; human spleen homogenate, 4MU-alpha-Gal fluorescence, 40 min; Potency, µM (top dose mostly 80 µM), inactives show at the highest dose activity change, negative = inhibition, hits mostly inhibitors; 0.008% of 240,000 active;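 further: potency means the concentration at half of the fitted maximal effect; 0% = enzyme with vehicle and -100% = no enzyme basal signal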
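Fluorogenic readout (Ex 365/Em 440 nm) of 4-methylumbelliferone released from 1 mM 4-MU-alpha-galactoside by spleen homogenate, 40 min at 37C, pH 5.0. Data normalized to no-enzyme and enzyme controls; Hill-equation AC50 from compound titrations.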
HTT cytoprotect – cytoprotection in Huntington HTT-Q103 PC12 cell model; PC12 HTT-Q103 induced, cytoprotection, ATP luminescence, 40 h; Potency, µM (doses to about 56.4 µM), inactives show cytoprotection (ATP increase), hits mostly activators; 0.14% of 230,000 active; further: potency means the concentration at half of the fitted maximal effect; % of control where 0% means no effect; nearly all actives have a fitted effect of over 45% in size
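Stable PC12 Q103-GFP cells in serum-supplemented, phenol red-free DMEM; induction by tebufenozide at 100 nM final; compound dose series; cell viability quantified luminescently from ATP.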
GLA inh pH 4.5 – alpha-galactosidase A (human) inhibition, pH 4.5. 230,000 tested, under 10 active. P06280. purified enzyme, 4-MU-alpha-Gal fluorescence, pH 4.5. activity change, negative = inhibition, % at 105 µM;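 further: 0% = full activity with enzyme and -100% = basal without enzyme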
Target sequence (P06280 whole entry, looked up): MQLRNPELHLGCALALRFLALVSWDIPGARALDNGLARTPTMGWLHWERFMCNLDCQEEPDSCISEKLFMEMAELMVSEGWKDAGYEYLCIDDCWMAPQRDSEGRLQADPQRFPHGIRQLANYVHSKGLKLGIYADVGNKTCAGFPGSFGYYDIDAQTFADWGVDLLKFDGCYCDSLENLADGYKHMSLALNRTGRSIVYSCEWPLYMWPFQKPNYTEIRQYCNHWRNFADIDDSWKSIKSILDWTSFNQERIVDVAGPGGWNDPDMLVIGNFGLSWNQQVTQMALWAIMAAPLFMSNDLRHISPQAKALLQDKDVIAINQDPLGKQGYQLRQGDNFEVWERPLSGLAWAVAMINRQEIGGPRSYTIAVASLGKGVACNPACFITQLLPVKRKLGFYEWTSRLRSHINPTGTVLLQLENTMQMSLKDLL
* hit, by the source's call; [ ] = dose if it differs, or a comment. Only some compounds are listed: those with a hit (about 1.2% of all), similar ones and a draw of the others. The call rests on the fitted dose curve; in most records, active means well fitted curve in the direction sought with a large enough effect; inconclusive means small, poorly fitted or top-dose-only effect, or another doubt; inactive means no such curve, though single readings can be large; an effect the other way counts as inactive or inconclusive.

Screening Cc1ccc(-c2cnc3n2CCCCC3)cc1 returned HttQ103 aggreg 2%, GLA spleen mod -4%, HTT cytoprotect -3%[10 µM] and GLA inh pH 4.5 -6.
For Cc1nc2c(=O)n(C)c(=O)n(C)c2nc1Cl the results were HttQ103 aggreg 10µM*, GLA spleen mod 8%, HTT cytoprotect -90%[10 µM] and GLA inh pH 4.5 2.
Cc1cccc(C)c1NC(=O)C(C)c1ccc(-c2ccccc2)c(F)c1 (configuration not stated) was read as HttQ103 aggreg 18µM*, GLA spleen mod -6%, HTT cytoprotect -29% and GLA inh pH 4.5 -6.
`O=[N+]([O-])c1ccc(/C=N/Nc2ncc(-c3ccccc3)cn2)cc1` gave HttQ103 aggreg 11%[9.22 µM], GLA spleen mod 4%, HTT cytoprotect 18%[10 µM] and GLA inh pH 4.5 1.
CCCCCCCCCCCCC/C=C/[C@@H](O)[C@H](CO)NC(C)=O was read as GLA spleen mod 3% and HTT cytoprotect -31%.
Cc1ccc(C2=NC(C)(C)N=C2SCC(=O)Nc2ccc(Cl)cc2)cc1 was read as HttQ103 aggreg 5%[9.22 µM], GLA spleen mod -2%, HTT cytoprotect 3% and GLA inh pH 4.5 -8.
For Cc1cccc(NC(=O)c2oc3c(c2C)C(=O)CC(C)(C)C3)n1 the results were HttQ103 aggreg 22µM*, GLA spleen mod 1%, HTT cytoprotect -28%[0.074 µM] and GLA inh pH 4.5 0.
`CCc1ccc(-c2nc(CSCC(=O)N3CCN(c4ncccn4)CC3)c(C)o2)cc1` gave HttQ103 aggreg 11µM*, GLA spleen mod 10%, HTT cytoprotect -2% and GLA inh pH 4.5 3.
Screening Cc1ccc(C(=O)c2c(C)oc3c2C(=O)C(=O)c2ccccc2-3)cc1 returned HttQ103 aggreg inconclusive, GLA spleen mod 0%, HTT cytoprotect -111% and GLA inh pH 4.5 -3.
`COc1ccccc1NC(=S)N(Cc1ccc(C)cc1)Cc1ccccn1` gave HttQ103 aggreg 25µM*, GLA spleen mod -4%, HTT cytoprotect -35% and GLA inh pH 4.5 -12.
`CCc1c(C)nc2ncnn2c1NCCc1ccc(OC)c(OC)c1` gave HttQ103 aggreg 10µM*, GLA spleen mod -5%, HTT cytoprotect 18%[10 µM] and GLA inh pH 4.5 -3.
O=S(=O)(Nc1cccc2ncccc12)c1cccs1 was read as HttQ103 aggreg 13µM*, GLA spleen mod 3%, HTT cytoprotect 20%[10 µM] and GLA inh pH 4.5 -8.
C[C@@H]1C(=O)N(S(=O)(=O)c2ccc([N+](=O)[O-])cc2)[C@H]1c1ccc(F)cc1 was read as GLA spleen mod 5%.
`Cc1ccccc1NC1=C/C(=N\S(=O)(=O)c2cccs2)c2ccccc2C1=O` gave HttQ103 aggreg 1.4µM*, GLA spleen mod -3%, HTT cytoprotect -111% and GLA inh pH 4.5 -11.
`COc1ccc(C2/C=C\CN([S+](=O)([O-])c3ccc4ccccc4c3)C(C)C(=O)N2Cc2ccc(F)cc2)cc1` (configuration not stated) gave GLA spleen mod 2%.
For COc1ccc(-n2c3c(cc(C(=O)Nc4cccc(C)n4)c2=O)C(=O)CC(C)(C)C3)cc1 the results were GLA spleen mod 6% and GLA inh pH 4.5 4.
COc1ccc(CNC(=O)COC(=O)Cc2ccc(Cl)cc2Cl)cc1 was read as HttQ103 aggreg 0.56µM*, GLA spleen mod -2%, HTT cytoprotect -87%[1.9 µM] and GLA inh pH 4.5 0.
Screening C=CCn1c(=O)n(CCOC)c(=O)c2sc3ccccc3c21 returned HttQ103 aggreg 22µM*, GLA spleen mod 5%, HTT cytoprotect 17%[10 µM] and GLA inh pH 4.5 10.
Screening CCNc1nc(NC(C)C)nc(N(C#N)CCOc2ccccc2)n1 returned HttQ103 aggreg 22µM*, GLA spleen mod 1%, HTT cytoprotect -8% and GLA inh pH 4.5 -8.
`CCCNC(=O)c1cc(-c2ccco2)on1` gave HttQ103 aggreg 7%, GLA spleen mod -6%, HTT cytoprotect 1.6µM* and GLA inh pH 4.5 6.
CC(C)OC(=O)c1ccc(NC(=O)c2cncc(Br)c2)cc1 was read as HttQ103 aggreg -11%, GLA spleen mod -5%, HTT cytoprotect 3% and GLA inh pH 4.5 -1.
`CN1CCc2c(sc(NC(=O)c3cc4cc([N+](=O)[O-])ccc4s3)c2C(N)=O)C1` gave HttQ103 aggreg 7.1µM*, GLA spleen mod -15%, HTT cytoprotect -202% and GLA inh pH 4.5 -21.
`CCN(CC)CCC(c1ccc(N(C)C)cc1)c1c(OC)cc(OC)c2c(C)cc(=O)oc12` (configuration not stated) gave GLA spleen mod -4%.
For N#CC1(O)CCCCC1 the results were GLA spleen mod 5% and HTT cytoprotect 13%.
For O=C(NCCN1CCOCC1)c1cc(-c2ccc(Cl)cc2)on1 the results were HttQ103 aggreg -2%, GLA spleen mod -6%, HTT cytoprotect -15% and GLA inh pH 4.5 0.
